Screens (PubChem BioAssay)
Hits are enriched below; roughly 3.9% of the tested compounds scored in any of these assays.
D1 PAM – Potentiators of Human D1 Dopamine Receptor: qHTS; D(1A) dopamine receptor (Homo sapiens), P21728; HEK293 TREx D1 cells, calcium flux, dopamine EC20 potentiation; potentiation, % at 10 µM; 360,000 compounds, 0.036% hits; AID 504651, 2011; in the data active = potentiation above about 30%; note: 0% is about no effect
Eya2 inh – qHTS Assay for Inhibitors of the Phosphatase Activity of Eya2; Protein phosphatase EYA2 (Homo sapiens), O00167; recombinant Eya2, OMFP fluorescence dephosphorylation (OMFP is methylfluorescein phosphate); Potency, µM (top dose mostly 76.9 µM), inactives show top-dose activity, negative = inhibition, most hits filed as inhibitors; 330,000 compounds, 0.006% hits; AID 488837, 2010; note: potency is the fitted concentration of half-maximal effect; % is set by controls: 0 for no effect and ±100 for the full control effect
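Eya2 protein (added as 0.2 uM solution) was preincubated with compound for 10 min at ambient temperature in 50 mM HEPES pH 7.5, 50 mM NaCl, 5 uM MgCl2, 0.05% BSA, 1 mM DTT. OMFP (added at 50 uM) then reacted 10 min; fluorescence read at 485/525 nm.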
D1 antag – Antagonist of Human D 1 Dopamine Receptor: qHTS; HEK293 TREx D1 cells, calcium flux, dopamine EC80; stronger effect = lower value; 360,000 compounds, 3.2% hits; activity change, negative = inhibition, % at 10 µM; D(1A) dopamine receptor (Homo sapiens), P21728; in the data active = activity change below about -30%; note: % is set by controls: 0 for no effect and ±100 for the full control effect
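Compound effects on dopamine-evoked calcium signalling were measured in tetracycline-induced HEK293 Trex D1 cells. Dopamine at EC80 followed a 180 s compound pre-read, and fluorescence was tracked kinetically for 180 s more.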
D1 agonist – Allosteric Agonists of the Human D1 Dopamine Receptor: qHTS | activation, % at 2 µM | D(1A) dopamine receptor (Homo sapiens), P21728 | 360,000 compounds, 1% hits | HEK293 T-REx D1 cells, calcium flux, agonist mode; in the data active = activation above about 30%; note: 0% is about no effect
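Agonism was scored from calcium flux recorded over 180 s (1 read/s) after pintool compound addition, following a 10-cycle baseline. Cells were inducible force-coupled HEK293 TREx D1, plated overnight at 30 C and loaded with no-wash calcium dye.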
GALK inhibitor – qHTS Assay for Inhibitors of Human Galactokinase (GALK); Purified GALK, Kinase-Glo residual ATP luminescence; Potency, µM (highest dose often 57.5 µM), for inactives: at the top dose activity change, negative = inhibition, hits mostly inhibitors; 270,000 compounds, 0.007% hits; AID 1868, 2009; note: potency is the fitted concentration of half-maximal effect; % is set by controls: 0 for no effect and ±100 for the full control effect
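Luminescence from leftover ATP (Ultra-Glo luciferase/luciferin) served as read-out after a 1 h room-temperature reaction of 5 nM GALK with 35 uM ATP and 100 uM galactose.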
USP2a inh – qHTS Assay for Inhibitors of Ubiquitin-specific Protease USP2a Using CHOP2 as the Reporter | USP2 core, Ub-CHOP2 coupled fluorogenic reporter, 485/531 | Potency, µM (highest dose often 38.3 µM), for the others: at the highest dose activity change, negative = inhibition, most hits filed as inhibitors | 330,000 compounds, 0.01% hits | AID 463254, 2010;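 note: potency is the fitted concentration of half-maximal effect; plate controls were DMSO wells for no effect and full inhibition by NEM control for full effect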
Target sequence (O75604 whole entry, looked up): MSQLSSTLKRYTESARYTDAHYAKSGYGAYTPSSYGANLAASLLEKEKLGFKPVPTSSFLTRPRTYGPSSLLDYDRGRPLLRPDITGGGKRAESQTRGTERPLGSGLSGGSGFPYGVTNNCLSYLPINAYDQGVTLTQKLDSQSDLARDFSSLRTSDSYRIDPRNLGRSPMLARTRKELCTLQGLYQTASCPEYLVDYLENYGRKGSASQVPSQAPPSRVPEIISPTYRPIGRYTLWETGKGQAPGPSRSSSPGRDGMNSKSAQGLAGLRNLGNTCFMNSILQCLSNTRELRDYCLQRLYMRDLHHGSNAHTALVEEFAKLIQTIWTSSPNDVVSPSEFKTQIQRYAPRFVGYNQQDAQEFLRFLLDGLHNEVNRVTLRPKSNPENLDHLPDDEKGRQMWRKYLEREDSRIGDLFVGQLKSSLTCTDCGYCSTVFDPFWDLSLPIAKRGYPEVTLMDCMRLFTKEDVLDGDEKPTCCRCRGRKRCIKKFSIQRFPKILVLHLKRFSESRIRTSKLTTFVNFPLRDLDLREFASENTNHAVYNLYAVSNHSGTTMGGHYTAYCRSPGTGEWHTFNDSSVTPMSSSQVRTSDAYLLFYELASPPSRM
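Cell-free coupled assay: 10nM USP2 core preincubated 30min RT with compound in Tris-HCl pH 8.0/CaCl2/CHAPS buffer, then 25nM Ub-CHOP2 and 25nM reporter substrate; fluorescence (Ex 485/Em 531) read after 60min RT, normalized to NEM inhibition, concentration-response curves fitted.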
The depositor's hits bear a star; [ ] = dose if it differs, or a comment. Unless noted, calls come from the whole dose curve; as a rule, active = well fitted inhibition curve with a large enough effect; inconclusive = small, poorly fitted or top-dose-only effect, or effect the other way; inactive = flat fitted curve, though single readings scatter.

Results for COc1ccccc1CN1COc2ccc3c(C)cc(=O)oc3c2C1 ?
D1 PAM: 1; D1 antag: 2; D1 agonist: 0

What do the screens show for `Cc1ccc(NC(=O)CSc2nc3c(sc4ccccc43)c(=O)n2CCCC(=O)NC2CCCC2)cc1C`?
D1 PAM: -4; D1 antag: -3; D1 agonist: 1

How did CCOc1ccc(NC(=O)C2CCC(CNS(=O)(=O)c3ccc4c(c3)CCCC(=O)N4)CC2)cc1 (configuration not stated) do in these assays?
D1 PAM: 2; D1 antag: 3; D1 agonist: 1

What do the screens show for `O=C(CCCn1c(=O)c2cccn2c2ccc(F)cc21)NCc1ccc(Cl)cc1`?
D1 PAM: 0; D1 antag: 17; D1 agonist: 8

What do the screens show for `Cc1ccc(C2=NC(c3ccc(F)cc3)=Nc3ccc(C)cc3N2)cc1`?
D1 PAM: -2; D1 antag: -40*; D1 agonist: 1

What do the screens show for `O=C(NC1CCCCC1)C(=O)N(Cc1cccnc1)C(C(=O)NCc1ccco1)c1ccccc1` (configuration not stated)?
D1 PAM: -1; Eya2 inh: 11%; D1 antag: -35*; D1 agonist: 1; GALK inhibitor: 0%; USP2a inh: 2%

How did CC/C(=N\Nc1ccc([N+](=O)[O-])cc1[N+](=O)[O-])c1ccc(O)cc1 do in these assays?
D1 PAM: -8; Eya2 inh: -12%; D1 antag: -34*; D1 agonist: -1; GALK inhibitor: 3%; USP2a inh: 2%

Results for O=C(Nc1ccc(OCC(F)(F)C(F)F)cc1)c1ccncc1 ?
D1 PAM: -1; Eya2 inh: 4%; D1 antag: -32*; D1 agonist: 12; GALK inhibitor: 0%; USP2a inh: 12%

How did Cc1nc2ccn(Cc3ccco3)c(=O)c2cc1C(=O)N1CCN(c2ccc(F)cc2)CC1 do in these assays?
D1 PAM: -7; D1 antag: -12; D1 agonist: 10

Results for CC(NC(=O)CCCCCN1C(=O)c2ccccc2C1=O)c1ccc2c(c1)CCCC2 (configuration not stated) ?
D1 PAM: 0; Eya2 inh: 12%; D1 antag: 5; D1 agonist: 4; GALK inhibitor: 0%; USP2a inh: -1%

Results for Cc1ccc(C(C)C)c(OCc2nn(CC(=O)c3ccc(OC(F)F)cc3)c3[n+]2CCCCC3)c1 ?
D1 PAM: -6; Eya2 inh: -30%; D1 antag: -12; D1 agonist: 91*; GALK inhibitor: 2%; USP2a inh: inconclusive

What do the screens show for `Cc1ccc(C(=O)NCCc2ccncc2)cc1`?
D1 PAM: -1; Eya2 inh: 2%; D1 antag: -36*; D1 agonist: -1; GALK inhibitor: 1%; USP2a inh: 0%

How did CCOc1ccc(S(=O)(=O)NCCC2=CCCCC2)c2ccccc12 do in these assays?
D1 PAM: -5; Eya2 inh: -4%; D1 antag: -36*; D1 agonist: 19; GALK inhibitor: 0%; USP2a inh: -18%

Results for CC(=O)Nc1ccc(S(=O)(=O)NCc2cn3c(C)csc3n2)cc1 ?
D1 PAM: 0; Eya2 inh: -1%; D1 antag: -8; D1 agonist: 1; GALK inhibitor: -2%; USP2a inh: 3%

Results for CCCc1cc(NCCCCO)n2c(nc3ccccc32)c1C#N ?
D1 PAM: 0; Eya2 inh: 7%; D1 antag: -36*; D1 agonist: 8; GALK inhibitor: 1%; USP2a inh: -1%

How did O=C(c1ccc2c(c1)N(Cc1cccc(Cl)c1)C(=O)c1ccccc1S2(=O)=O)N1CCc2ccccc21 do in these assays?
D1 PAM: -6; D1 antag: 2; D1 agonist: 5

What do the screens show for `O=C(c1cccc(N2CCCC2=O)c1)N1CCN(c2ccccc2)CC1`?
D1 PAM: -3; Eya2 inh: -5%; D1 antag: -31*; D1 agonist: 1; GALK inhibitor: -5%; USP2a inh: 1%

Results for Cc1ccc(NS(=O)(=O)c2cc(Br)cc3c2N(C(=O)C2CC2)CC3)cc1C ?
D1 PAM: -3; D1 antag: -23; D1 agonist: 4

What do the screens show for `CCc1ccccc1NC(=O)C(=O)NCCc1sc(-c2cccc(C)c2)nc1C`?
D1 PAM: -3; D1 antag: 21; D1 agonist: 9

Results for N#Cc1ccsc1NC(=O)CSc1ncn[nH]1 ?
D1 PAM: -2; Eya2 inh: -6%; D1 antag: -1; D1 agonist: 5; GALK inhibitor: -3%; USP2a inh: 0%

Results for COCCCn1c(=O)/c(=C\c2ccccc2OC(F)F)s/c1=C(/C#N)C(N)=O ?
D1 PAM: 0; Eya2 inh: 13%; D1 antag: -7; D1 agonist: 3; GALK inhibitor: 1%; USP2a inh: -1%

Results for Cc1ccc(OCC(=O)N(C)CC(=O)N(CC(C)C)c2c(N)n(CC(C)C)c(=O)[nH]c2=O)c(C)c1 ?
D1 PAM: -3; Eya2 inh: -16%; D1 antag: -31*; D1 agonist: 1; USP2a inh: 1%

How did Cc1cc2c(c(=O)n1Cc1ccccc1)C1O[C@](c3ccsc3)(Cc3cc(C#N)ccc31)O2 do in these assays?
D1 PAM: 2; Eya2 inh: 2%[15.4 µM]; D1 antag: -11; D1 agonist: 0; USP2a inh: 1%[7.66 µM]

Results for COc1ccc(CCNc2nc3ccccc3c3nc(-c4cccc(C)c4)nn23)cc1OC ?
D1 PAM: -4; D1 antag: -5; D1 agonist: 0

Results for O=c1oc2ccc(Cl)cc2cc1-c1cn2c(n1)sc1ccccc12 ?
D1 PAM: 1; D1 antag: 21; D1 agonist: 2

How did COc1ccc(OCCSc2nnc(CCNC(=O)c3ccc(Cl)c(Cl)c3)n2C)cc1 do in these assays?
D1 PAM: -5; Eya2 inh: -15%; D1 antag: -36*; D1 agonist: 1; GALK inhibitor: 1%; USP2a inh: 0%

Results for CC(C)C(NS(=O)(=O)c1ccccc1F)C(=O)N1CCc2ccccc2C1 (configuration not stated) ?
D1 PAM: -9; Eya2 inh: -14%; D1 antag: -37*; D1 agonist: 0; GALK inhibitor: -1%; USP2a inh: -1%
